Nrf2 inh – Nrf2 qHTS screen for inhibitors | A549 ARE-Fluc reporter, luciferase luminescence, 18-24 h | hit rate 2.1% among 360,000 | Potency, µM (titrated, usually from 46 µM), actives largely listed as inhibitors; also: nearly all actives have a fitted effect of over 60% in size
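Nrf2 activity is the BugLite luminescence, read 15 min after reagent at room temperature, following CellTiter-Fluor cytotoxicity readout (30 min, 37C). Compound titrations were applied for 18-24 h to 5000 A549 ARE_Fluc cells/well in 5% FBS OPTI-MEM.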
ELG1 repair inh – qHTS screen for small molecules that inhibit ELG1-dependent DNA repair in human embryonic kidney (HEK293T) cells expressing luciferase-tagged ELG1; HEK293T ELG1-luciferase reporter, luminescence, 16 h; DNA damage induced by 5-fluorouridine; hit rate 2.3% among 330,000; AID 504467, 2011; Potency, µM (top dose mostly 46.1 µM), actives largely listed as inhibitors; also: nearly all actives have a fitted effect of over 55% in size
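Step one: seed 2,000 cells per well. Step two: pin-transfer compound or DMSO alongside 5-fluorouridine. Step three: incubate 16 hr, 37 °C, 5% CO2. Step four: add ONE-Glo, wait 30 min, read luminescence.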
mIDH1 inhibitor – qHTS for Inhibitors of mutant isocitrate dehydrogenase 1 (IDH1): qHTS | Isocitrate dehydrogenase [NADP] cytoplasmic (Homo sapiens), O75874 | IDH1-R132H enzyme, NADPH consumption, diaphorase/resazurin fluorescence | Potency, µM (top dose mostly 76.6 µM), hits mostly inhibitors | hit rate 0.093% among 390,000; also: nearly all actives have a fitted effect of over 65% in size
Target sequence (O75874 whole entry R132H, stated change not applied): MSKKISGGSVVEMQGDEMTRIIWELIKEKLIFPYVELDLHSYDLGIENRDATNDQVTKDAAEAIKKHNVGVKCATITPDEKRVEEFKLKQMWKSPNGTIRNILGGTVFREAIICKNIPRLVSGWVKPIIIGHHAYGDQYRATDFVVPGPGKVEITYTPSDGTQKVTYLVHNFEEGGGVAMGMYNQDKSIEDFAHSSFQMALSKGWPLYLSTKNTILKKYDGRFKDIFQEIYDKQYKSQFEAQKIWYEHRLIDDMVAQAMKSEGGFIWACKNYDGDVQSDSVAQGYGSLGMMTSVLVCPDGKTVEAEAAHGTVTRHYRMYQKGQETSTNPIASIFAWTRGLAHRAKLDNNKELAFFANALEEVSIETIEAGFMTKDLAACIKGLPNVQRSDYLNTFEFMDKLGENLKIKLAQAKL
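IDH1-R132H (0.5 ug/mL dispensed) in pH 7.5 Tris buffer was preincubated 30 min with compound, then given a substrate mix of 0.016 mM NADPH and 2 mM alpha-KG for 80 min at room temperature; remaining NADPH was read by diaphorase/resazurin fluorescence.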
A549 tox – Nrf2 qHTS screen for inhibitors: counterscreen for cytotoxicity. A549 ARE-Fluc cells, CellTiter-Fluor viability, 18-24 h. Potency, µM (top dose mostly 46 µM), usual class: inhibitors. hit rate 0.16% among 390,000. AID 504648, 2011
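Cytotoxicity counterscreen: CellTiter-Fluor fluorescence was measured in A549 ARE_Fluc cells after 18-24 h of compound exposure in a concentration series. The subsequent BugLite luminescent read reports ARE-luciferase activity.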
Nrf2 activator – qHTS of Nrf2 Activators; AID 624171, 2012; AREc32 ARE-luciferase reporter (MCF7-derived line), luminescence, 24 h; Potency, µM (series often up to 46.1 µM), actives largely listed as activators; hit rate 0.31% among 410,000; also: nearly all actives have a fitted effect of over 65% in size
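AREc32_Fluc, 1000 cells/well, OPTI-MEM + 5% FBS, o/n 37 deg C 5% CO2; 23 nL cpd by pin tool, 24 hr; Steady-Glo 30 min RT, luminescence.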
Numbers stand for hits; . = inactive; ? = inconclusive; / = no result shown; [ ] = dose if it differs, or a comment. Hits are enriched below; roughly 3.8% of the tested compounds scored in any of these assays. Calls follow the shape of the dose curve; as a rule, active = well fitted curve in the direction sought with a large enough effect; inconclusive = small, poorly fitted or top-dose-only effect, or another doubt; inactive = no such curve, though single readings can be large; an effect the other way counts as inactive or inconclusive.

SMILES	Nrf2 inh	ELG1 repair inh	mIDH1 inhibitor	A549 tox	Nrf2 activator
COc1ccc(NS(=O)(=O)c2ccc3[nH]c4c(c3c2)CCCC4)c(OC)c1	?	/	.	.	.
O=C(CCl)N(c1ccc(Cl)cc1)c1c[nH]c2ccccc12	21µM	26µM	?	?	.
COc1cccc(NC(=O)c2oc3ccccc3c2NC(=O)c2ccc(OC(C)C)cc2)c1	.	/	.	.	.
COC(=O)c1cc2occc2n1CC(=O)Nc1ccc(C(C)C)cc1	.	/	.	.	.
N#C/C(=C\c1cc2ccccc2nc1N1CCOCC1)C(=O)Nc1ccc(N2CCOCC2)cc1	?	12µM	.	.	.
COc1ccccc1N=Nc1ccc(O)c2ncccc12	.	?	.	.	?
C(=N\Nc1nc(Nc2ccccc2)nc(Nc2ccccc2)n1)/c1cccnc1	.	6.5µM	.	.	.
CC(=O)Nc1ccc(NC(=O)COC(=O)c2cc([N+](=O)[O-])ccc2N2CCOCC2)cc1	.	.	.	.	.
COc1ccc(NS(=O)(=O)c2cccc(NC(=O)C3=NN(c4ccccc4)C(=O)CC3)c2)cc1	.	9.2µM	.	.	.
CCN(CCNC(=O)Nc1ccc(Cl)cc1)c1ccccc1	/	5.2µM	.	.	.
COc1ccc(-c2nc(-c3ccccc3)c(-c3cccs3)[nH]2)cc1OC	?	15µM	.	?	.
Cc1csc(NC(=O)CSc2ccc3nnc(CCNS(=O)(=O)c4ccccc4)n3n2)n1	.	.	.	.	.
O=C(Nc1ccc(Cl)c(C(F)(F)F)c1)C(Cc1ccccc1)NS(=O)(=O)c1cccc2nsnc12 (stereo not given)	.	/	.	.	.
COc1ccc(-c2cc(-c3nc4ccccn4c3NCc3ccccc3)ccc2OC)cc1	15µM	2.3µM	.	?	.
COc1cc(NC2CCCCC2O)c2nc(-c3ccc(Cl)cc3)ccc2c1 (stereo not given)	?	.	.	9.2µM	.
Nc1[nH]c(=O)[nH]c(=O)c1N=Nc1ccc(C(=O)O)cc1	.	.	.	?	.
Cc1nc2ncnn2c(N2CCCC(C(=O)Nc3ccc4c(c3)CCC4)C2)c1C (stereo not given)	/	17.8µM	.	.	.
CCOc1cc(C=O)cc(N=Nc2cccc([N+](=O)[O-])c2)c1O	.	.	.	.	10µM
O=C1C(Nc2cccc(O)c2)=C(N2CCCCC2)C(=O)c2ccccc21	?	13µM	.	?	.
COc1ccc(N2CCc3c(C)nc4c(OC)cccc4c32)cc1	.	?	.	.	.
Cc1cc2nc(-c3ccc(OCc4ccc(F)cc4)cc3)cc(C(F)(F)F)n2n1	.	/	.	.	.
Cc1ccc(-c2nc(-c3cccs3)c(-c3cccs3)[nH]2)cc1	.	/	.	.	.
Nc1nc(N)nc(-c2cc(O)ccc2O)n1	?	1.2µM	.	.	.
O=C(C1CCN(c2ncnc3c2nc2n3CCCCC2)CC1)N1CCN(c2ccccc2F)CC1	?	?	.	.	.
CCN(CC)c1nc(OCCNC(=O)Nc2ccccc2)nc(N(CC)CC)n1	?	18µM	.	.	.
SMILES	Nrf2 inh	ELG1 repair inh	mIDH1 inhibitor	A549 tox	Nrf2 activator
CCOc1ccc(NC(=O)CN(C)C(=O)c2cc(-c3ccc(OC)cc3)nc3ccccc23)cc1OCC	.	9.2µM	.	.	.
COc1cccc(NC(=O)CN(C)C(=O)c2cc(-c3ccc(C)o3)nc3ccccc23)c1	.	6.51µM	.	.	.
CCN(CC)S(=O)(=O)c1ccc(/C=C/C(=O)Nc2cccc(F)c2)cc1	?	13µM	.	.	.
COc1ccccc1NC(=O)C1=C(C)Nc2nc(SCc3cc(C)ccc3C)nn2C1c1ccccc1 (stereo not given)	/	/	.	.	.
Cc1nn2c(-c3ccccc3)nnc2c2ccccc12	?	?	.	.	4µM
CCOc1ccccc1NC(=O)NCc1noc2ccc(C)cc12	?	/	.	.	.
CCCCNC(=O)CSc1nc2ccc(Nc3nc(N4CCOCC4)nc(N4CCOCC4)n3)cc2s1	.	5.8µM	.	.	.
CC(=O)N1c2ccc(S(=O)(=O)NCC3CCC(C(=O)Nc4cc(C)ccn4)CC3)cc2CC1C (stereo not given)	23µM	.	.	?	.
COc1ccc(OC)c(NC(=O)c2c(NCc3ccc(C)o3)sc3c2CCC(C)C3)c1 (stereo not given)	/	/	.	.	.
C=CCc1cccc(CNc2cnc3ccccc3c2)c1O	23µM	?	.	.	.
COc1cc(C2C(C#N)=C(N)Oc3c2ccc2ccccc32)ccc1OCC(=O)Nc1cccc(C)c1 (stereo not given)	?	9.2µM	.	.	.
O=C(C[C@@H]1C/C=C\CC[C@H](Cc2ccc(F)cc2)C(=O)OC[C@@H]2CCCN2C1=O)N[C@H](CO)Cc1ccccc1	?	21µM	.	.	.
Cc1ccc(-c2cc(C(=O)NCc3cnn(C)c3C)c3cc(Br)ccc3n2)cc1	?	.	.	.	.
CN1CC2(Cc3cc([N+](=O)[O-])ccc31)C(=O)OC(C)(C)OC2=O	?	/	/	.	/
COC(=O)C1=C[C@@H](C(=O)OC)C2C3=C(C(=O)[C@]2(C)NC(=O)c2ccccc2)[C@H](C)n2c(=O)n(C)c(=O)n2[C@@H]3C1 (stereo not given in full)	.	/	/	.	/
S=C(Nc1ccccc1)Nc1ccc(OCc2ccc(Cl)cc2Cl)cc1	18.4µM	.	.	.	.
O=S(=O)(c1ccc(NC(=S)N/N=C/c2ccc(O)c(O)c2)cc1)N1CCOCC1	.	.	.	.	.
Cn1cncc1CNc1ncnc2ccc(-c3ccc4c(c3)OCO4)cc12	.	/	/	.	/
O=C(CN1CCN(S(=O)(=O)c2ccccc2)CC1)Nc1ccc([N+](=O)[O-])cc1	.	20.6µM	.	.	.
O=C(Nc1ccc(Cl)cc1)Nc1ccc2c(c1)N1CCN=C1S2	?	23.1µM	.	?	.
O=C(c1ccc2c(c1)OCO2)N1CCN(c2ccc(C(F)(F)F)cn2)CC1	11.6µM	.	.	.	.
O=c1[nH]c2cc3c(cc2cc1CN(Cc1ccccc1)Cc1nnnn1Cc1ccco1)OCCO3	.	?	.	.	.
O=C1c2ccccc2C(=O)N1c1ncccc1O	.	/	/	.	/
Cc1cc(C)cc(C(=O)Nc2ccc(N3CCN(C(=O)c4ccco4)CC3)cc2)c1	?	21µM	.	.	.
CCCS(=O)(=O)Nc1cc2c(cc1NCc1ccccc1)n(C)c(=O)n2C	.	/	.	.	?
Cc1ccc(/C=C2\SC(=S)N(CCCC(=O)NC3CCCC3)C2=O)cc1	10µM	?	.	.	.
COC(=O)c1cc(NS(=O)(=O)c2ccc(C)c3ccccc23)ccc1N1CCOCC1	.	?	.	.	.

Screening results: PubChem, National Center for Advancing Translational Sciences (NCATS)
